Here are results for 38 molecules from PubChem BioAssay (NCATS).

Records with an inconclusive call do not appear. Unmarked numbers belong to inactive results. Calls of active or inactive are those of the source. Calls follow the shape of the dose curve; as a rule, active = well fitted inhibition curve with a large enough effect; inconclusive = small, poorly fitted or top-dose-only effect; inactive = flat fitted curve, though single readings scatter. Where a SMILES comes first, the peptide text is derived from it. Bridges are numbered along the chain shown (N, C = ends). [ ]: non-standard residue; d: D form. hArg = N=C(N)NCCCC[C@H](N)C(=O)O; Mpa = O=C(O)CCS
Also: nearly all actives have a fitted effect of over 60% in size.

One assay concerns W2. The assay is described as follows: qHTS profiling for inhibitors of Plasmodium falciparum proliferation (AID 504749). Also: potency is read from the fitted curve at half-maximal effect.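 As to activity, negative = inhibition: 0% = DMSO vehicle and full inhibition = artemisinin control.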 To be noted: P. falciparum in erythrocytes, SYBR Green DNA, 72 h; series mostly up to 28.7 µM; activity, negative = inhibition: at the top concentration. An outline of the steps: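 Each compound contacts P. falciparum-infected red blood cells for 72 h at 37 C; lysis buffer (Tris, EDTA, saponin, Triton X, SYBR Green I) is added and fluorescence measured next morning; values normalized to controls.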
(In general: Quantitative high-throughput screening tests each substance at several concentrations.)
With `NC(=O)[C@@H]1CSSCCC(=O)N[C@@H](CCCCN=C(N)N)C(=O)NCC(=O)N[C@@H](CC(=O)O)C(=O)N[C@@H](Cc2c[nH]c3ccccc23)C(=O)N2CCC[C@H]2C(=O)N1` ([Mpa][hArg]GDWPC-NH2; disulfide 1-7), the “activity, negative = inhibition” value is -5.34%. Turning to `Cc1ccc(C(C)C)c(O)c1`, the “activity, negative = inhibition” value is -4.51%.

`CC[N+](C)(CC)CCOC(=O)C1c2ccccc2Oc2ccccc21`: the “activity, negative = inhibition” value is 0.0224%. `Cc1cc(C)c(NC(=O)CN(CC(=O)O)CC(=O)O)c(C)c1Br`: the “activity, negative = inhibition” value was 10.5%. Same read-out and setting: as for `Cc1ccc(S(=O)(=O)NC(=O)NC2CCCCCCC2)cc1`, the figure is 13.2%; as for `C[C@@H]1CCC[C@H](C)N1`, 2.59% [at 12.8 µM]. For the molecule `CCOC(=O)[C@H](CCc1ccccc1)N[C@@H](C)C(=O)N1CCC[C@H]1C(=O)O`, the “activity, negative = inhibition” value was 3.42%.

With `c1ccc2[nH]ccc2c1`, the “activity, negative = inhibition” value is -4.59%. Take `NS(=O)(=O)c1ccc(C(=O)O)cc1`: the “activity, negative = inhibition” value is -3.48%.

For the molecule `O=C(Cn1ccnc1[N+](=O)[O-])NCc1ccccc1`, the “activity, negative = inhibition” value was 4.7%. With `O=c1[nH]cnc2nc[nH]c12`, the “activity, negative = inhibition” value is -11.9%.

Turning to `O[C@@H]1CO[C@H]2[C@@H]1OC[C@@H]2O`, the “activity, negative = inhibition” value is 2.85%. Take `Cc1cc(OI)c(C(C)C)cc1-c1cc(C(C)C)c(OI)cc1C`: the Potency is 6.01 µM (active). Regarding `CC(=O)NS(=O)(=O)c1ccc(N)cc1`, the “activity, negative = inhibition” value is 15.9%.

Take `C=CCNC(N)=S`: the “activity, negative = inhibition” value was 1.59%.

For `NC(N)=NCCN1CCCCCCC1`, the “activity, negative = inhibition” value is -2.34% [at 12.8 µM].

On to `Nc1ccncc1N`, for which the “activity, negative = inhibition” value is -7.25%. With `Cc1ccc(S(=O)(=O)NC(=O)NC2CCCCC2)cc1`, the “activity, negative = inhibition” value is -2.26%. For `Cc1cc(-n2nc3ccc(Cl)cc3n2)c(O)c(C(C)(C)C)c1`, the “activity, negative = inhibition” value was -17.9%. On the same count and under the same terms, as for `CN/C(=C\[N+](=O)[O-])NCCSCc1csc(CN(C)C)n1`, the figure is 6.28% [at 12.8 µM]. `CCN1CC(CCN2CCOCC2)C(c2ccccc2)(c2ccccc2)C1=O` (stereo unspecified): the Potency is 9.53 µM (active).

As to `CCOC(=O)c1cccnc1`, the “activity, negative = inhibition” value is 8.41%.

As for `O=C1c2ccccc2C(=O)C1c1ccc(Br)cc1`, the Potency was 4.78 µM (active).

The subject of a further assay is CRL-7250. The assay is described as follows: Cytotoxic Profiling of Annotated Libraries Using Quantitative High-Throughput Screening (AID 1296008). As to max response: % is scaled to controls: 0 for no effect and ±100 for the full control effect. To be noted: Five cell lines viability, CellTiter-Glo ATP luminescence, 48-72 h; active compounds read low. The method in brief:
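Cells exposed to compounds for 48 or 72 hr at 37 degrees Celsius. Viability read as ATP-coupled luminescence with CellTiter-Glo after 10 min at room temperature.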
On the technique in general: In ATP-based viability assays light output follows the ATP content of the culture.
Consider `NC(=O)[C@@H]1CSSCCC(=O)N[C@@H](CCCCN=C(N)N)C(=O)NCC(=O)N[C@@H](CC(=O)O)C(=O)N[C@@H](Cc2c[nH]c3ccccc23)C(=O)N2CCC[C@H]2C(=O)N1` ([Mpa][hArg]GDWPC-NH2; disulfide 1-7), for which the molecule was classed as inactive.

As for `Cc1ccc(C(C)C)c(O)c1`, the call was inactive. For the molecule `COc1ccc(-c2cc(=O)c3c(O)cc(O[C@@H]4O[C@H](CO[C@@H]5O[C@@H](C)[C@H](O)[C@@H](O)[C@H]5O)[C@@H](O)[C@H](O)[C@H]4O)cc3o2)cc1O`, the max response was -26.4%. In the case of `CC[N+](C)(CC)CCOC(=O)C1c2ccccc2Oc2ccccc21`, the outcome was inactive. As for `COc1ccccc1Oc1c(NS(=O)(=O)c2ccc(C(C)(C)C)cc2)nc(-c2ncccn2)nc1OCCO`, the max response was -3.53%. With `Cc1cc(C)c(NC(=O)CN(CC(=O)O)CC(=O)O)c(C)c1Br`, the max response was -2.84%. The same measure, in the same setting: the same measure for `Cc1ccc(S(=O)(=O)NC(=O)NC2CCCCCCC2)cc1`: -5.06%; for `C/C=C1\[C@H]2C=C(C)C[C@]1(N)c1ccc(=O)[nH]c1C2`: -0.0215%. On to `C1CCN2C[C@@H]3C[C@@H](CN4CCCC[C@@H]34)[C@H]2C1`, for which the call was inactive. As to `CCCNC(C)(C)COC(=O)c1ccccc1`, the max response was -0.75%.

On to `C[C@@H]1CCC[C@H](C)N1`, for which the max response is 0.393%.

Take `Cn1cc(C(=O)[C@@H]2CCc3nc[nH]c3C2)c2ccccc21`: the call was inactive. With `CCOC(=O)[C@H](CCc1ccccc1)N[C@@H](C)C(=O)N1CCC[C@H]1C(=O)O`, the max response was 2.02%. Turning to `c1ccc2[nH]ccc2c1`, the max response was 4.59%. In the case of `NS(=O)(=O)c1ccc(C(=O)O)cc1`, the max response was -10.9%. Still for that read-out and setting: as for `O=C(Cn1ccnc1[N+](=O)[O-])NCc1ccccc1`, the figure is 0.299%. As to `O=c1[nH]cnc2nc[nH]c12`, the max response is -2.48%. In the case of `O[C@@H]1CO[C@H]2[C@@H]1OC[C@@H]2O`, the result was inactive. Regarding `Cc1cc(OI)c(C(C)C)cc1-c1cc(C(C)C)c(OI)cc1C`, the result was inactive. For the molecule `CC(=O)N[C@H]1[C@H]([C@H](O)[C@H](O)CO)OC(C(=O)O)=C[C@@H]1N=C(N)N`, the max response is -5.6%. The same measure, in the same setting: as for `CC1(C)S[C@@H]2[C@H](NC(=O)C(C(=O)O)c3ccccc3)C(=O)N2[C@H]1C(=O)O` (stereo partly specified), the figure is -9.98%; as for `CC(=O)NS(=O)(=O)c1ccc(N)cc1`, -3.19%. Turning to `C=CCNC(N)=S`, the max response is -5.07%.

Take `CC(=O)[C@@]1(O)CC[C@H]2[C@@H]3C[C@H](C)C4=CC(=O)C=C[C@]4(C)[C@@]3(F)[C@@H](O)C[C@@]21C`: the max response was -3.29%. For the molecule `OCCN1C[C@H](O)[C@@H](O)[C@H](O)[C@H]1CO`, the max response was 0.57%. Turning to `NC(N)=NCCN1CCCCCCC1`, the max response was -19.7%. Still for that read-out and setting: the same measure for `O=C1c2cccc(O)c2C(=O)c2c(O)cccc21`: -1.24%.

As to `NNC(=O)CP(=O)(c1ccccc1)c1ccccc1`, the max response is -0.948%. Same read-out and setting: the same measure for `C[C@@H](c1ncncc1F)C(O)(Cn1cncn1)c1ccc(F)cc1F` (stereo partly specified): -4.65%; for `Nc1ccncc1N`: -6.31%.

Consider `Cc1ccc(S(=O)(=O)NC(=O)NC2CCCCC2)cc1`, for which the molecule was called inactive.

In the case of `Cc1cc(-n2nc3ccc(Cl)cc3n2)c(O)c(C(C)(C)C)c1`, the max response is -3.44%. Still for that read-out and setting: as for `CN/C(=C\[N+](=O)[O-])NCCSCc1csc(CN(C)C)n1`, the figure is -2.16%; as for `CCN1CC(CCN2CCOCC2)C(c2ccccc2)(c2ccccc2)C1=O` (stereo unspecified), 2.93%; as for `O=C(/C=C/c1ccc(O)c(O)c1)O[C@@H]1C[C@@](OC(=O)/C=C/c2ccc(O)c(O)c2)(C(=O)O)C[C@@H](O)[C@@H]1O`, -6.43%. Turning to `CCOC(=O)c1cccnc1`, the max response was -2.26%. On the same count and under the same terms, the same measure for `CC[C@H](C)[C@H](N)C(=O)O`: -1.3%. The same measure, in the same setting: as for `O=C1c2ccccc2C(=O)C1c1ccc(Br)cc1`, the figure is -1.25%.
